For assay [1], the target named is Glucocorticoid receptor (Homo sapiens) (UniProt P04150). Description: GR-EFC Redistribution (AID 451; calls by dose curve; note: potency is the fitted concentration of half-maximal effect). The conditions noted are these: CHO-K1 GR-EFC translocation, beta-gal luminescence, 2 h. In a few lines: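 CHO-K1 cells stably expressing nuclear-localized β-gal enzyme acceptor and GR fused C-terminally to the enzyme donor fragment; ligand-driven nuclear translocation restores β-gal by complementation. Compounds titrated up to 46 uM final, 2 h at 37 °C; luminescence read.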
Chain of Glucocorticoid receptor (Homo sapiens) (P04150 whole entry, looked up, the tested form may be a part): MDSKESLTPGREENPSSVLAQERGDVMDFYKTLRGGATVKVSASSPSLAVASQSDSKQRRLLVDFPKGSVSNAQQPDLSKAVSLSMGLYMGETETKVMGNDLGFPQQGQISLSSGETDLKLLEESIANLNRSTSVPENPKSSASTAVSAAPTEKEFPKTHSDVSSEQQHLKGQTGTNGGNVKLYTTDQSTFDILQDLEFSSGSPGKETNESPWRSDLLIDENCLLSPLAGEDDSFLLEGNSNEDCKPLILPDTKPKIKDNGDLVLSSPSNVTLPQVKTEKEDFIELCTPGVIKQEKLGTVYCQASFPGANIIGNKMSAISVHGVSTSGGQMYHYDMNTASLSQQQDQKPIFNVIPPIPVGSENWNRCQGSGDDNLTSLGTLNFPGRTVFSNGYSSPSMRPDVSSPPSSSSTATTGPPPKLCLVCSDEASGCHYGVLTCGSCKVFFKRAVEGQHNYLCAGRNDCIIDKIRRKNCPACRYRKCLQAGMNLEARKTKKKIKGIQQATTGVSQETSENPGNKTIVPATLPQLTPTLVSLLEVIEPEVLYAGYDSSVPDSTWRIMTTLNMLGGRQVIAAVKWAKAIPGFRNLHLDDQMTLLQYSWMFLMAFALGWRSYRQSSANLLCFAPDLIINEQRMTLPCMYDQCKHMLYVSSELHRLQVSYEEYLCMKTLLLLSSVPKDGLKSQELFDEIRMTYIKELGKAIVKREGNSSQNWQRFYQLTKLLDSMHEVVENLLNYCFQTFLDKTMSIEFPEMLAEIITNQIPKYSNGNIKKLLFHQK

The target of assay [2] is Mitogen-activated protein kinase 10 (Mus musculus) (UniProt Q61831). Description: JNK3 AlphaScreen Assay (AID 530; active = well fitted curve in either direction with a large enough effect, not every such curve was filed as active;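 note: kinase came from lysate of stimulated human HepG2 cells; signal reports phosphorylation of biotinylated GST-cJun 1-79 at Ser73 with 10 µM ATP; % is set by controls: 0 for no effect and ±100 for the full control effect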). As to conditions: JNK3 lysate, c-Jun phosphorylation; series mostly up to 57.1 µM. In short, it runs like this:
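JNK3 came from HepG2 lysates pre-activated with IL-1beta and TNF-alpha and phosphorylated biotinylated GST-cJun (1-79) at 10 uM ATP, pH 7.6, room temperature. Compounds were titrated. AlphaScreen signal used anti-phospho-cJun (Ser73) antibody.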

Assay [3] has as its target 3',5'-cyclic-AMP phosphodiesterase 4B (Homo sapiens) (UniProt Q07343). As to the kind of experiment: qHTS Assay for Inhibitors of PDE-IV (AID 607; active = well fitted activation curve with a large enough effect in the main read-out, with a control signal flat, not every such curve was filed as active; note: % of control where 0% means no effect). The conditions noted are these: HEK293 ACTOne CNG channel cells, membrane potential fluorescence; series mostly up to 22.9 µM. In short, it runs like this:
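ACTOne HEK293 cells carry a modified cAMP-gated CNG channel and express endogenous PDE4; plated 1000 cells/well, compounds up to 22.9 uM final. Membrane-potential dye fluorescence (ex 535/em 590) was read; parental cells received 10 uM forskolin + 100 uM RO 20-1724.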
In general terms: In qHTS, concentration-response curves come from the screen itself.

A short description of assay [4]: Cell Viability - N2a (AID 540).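 Note: plate controls were DMSO alone for no effect and tamoxifen control for full effect; nearly all actives have a fitted effect of over 45% in size.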 The conditions noted are these: N2a mouse neuroblastoma cell viability; activity change, negative = cytotoxicity: at 92.2 µM (top of the series). In short, it runs like this: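 Mouse neuroblastoma N2a cells (1500/well) were preincubated 5 hr at 37 °C, then exposed to compounds for 40 hr at 37 °C in complete medium. Viability was read as intracellular ATP by CellTiter-Glo luminescence; AC50 from Hill fits.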

Assay [5] in a line: Cell Viability - NIH 3T3 (AID 541).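 Note: plate controls were DMSO alone for no effect and tamoxifen positive control for full effect; nearly all actives have a fitted effect of over 25% in size.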 The conditions noted are these: NIH 3T3 cell viability, qHTS; activity change, negative = cytotoxicity: at 92.2 µM (top of the series). In short, it runs like this:
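NIH 3T3 mouse embryo fibroblasts (1000 cells/well) were plated in complete medium and treated with compound for 40 hr at 37 °C. Viability was read as intracellular ATP by CellTiter-Glo luminescence; AC50 values came from Hill-equation fits of concentration-response data.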

Assay [6] is described as follows: Cell Viability - HUV-EC-C (AID 542). Note: % is set by controls: 0 for no effect and ±100 for the full control effect; nearly all actives have a fitted effect of over 35% in size. As to conditions: HUV-EC-C endothelial cell viability, qHTS; series mostly up to 92.2 µM. In a few lines: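 HUV-EC-C normal human vascular endothelial cells, 1000 cells/well, pre-incubated 5 hr at 37 °C, then exposed to compounds for 40 hr at 37 °C in complete medium. Viability measured as intracellular ATP by CellTiter-Glo luminescence; AC50 from Hill fits.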

Assay [7] is described as follows: Cell Viability - H-4-II-E (AID 543). Note: nearly all actives have a fitted effect of over 35% in size. Note: potency is the fitted concentration of half-maximal effect. As to conditions: H-4-II-E rat hepatoma viability; series mostly up to 92.2 µM. In a few lines:
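Rat hepatoma H-4-II-E cells (1500/well) were plated, incubated 5 hr at 37 °C, then exposed to compounds for 40 hr at 37 °C. Cellular ATP was read by CellTiter-Glo luminescence; AC50 came from Hill-equation fits of concentration-response data.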

The nature of assay [8]: Cell Viability - SH-SY5Y (AID 544). Note: nearly all actives have a fitted effect of over 55% in size. Note: potency is the fitted concentration of half-maximal effect. As to conditions: SH-SY5Y neuroblastoma cell viability; viability change, negative = cytotoxic: at 92.2 µM (top of the series). In a few lines:
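Human neuroblastoma SH-SY5Y cells (1500/well) in complete medium were exposed to compounds for 40 hr at 37 °C; intracellular ATP was then quantified by CellTiter-Glo luminescence after 20 min at room temperature. AC50 came from Hill-equation concentration-response fits.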

Assay [9] in a line: Cell Viability - Renal Proximal Tubule (AID 545). Note: nearly all actives have a fitted effect of over 40% in size. As to conditions: renal proximal tubule cells viability, primary cells of rat origin; series mostly up to 91.7 µM. In a few lines:
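Rat renal proximal tubule primary cells, 1000/well, exposed to compounds for 40 hr at 37 °C in complete medium; cellular ATP read by CellTiter-Glo luminescence. AC50 from concentration-response fitted with standard Hill equation.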

The nature of assay [10]: Cell Viability - Mesenchymal (AID 546).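 Note: cells exposed to compound for 40 hours before reading.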 As to conditions: mesenchymal cells viability, qHTS; series mostly up to 91.7 µM. In short, it runs like this: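 Normal human renal glomerulus-derived kidney mesenchymal cells, 1000 per well in complete medium, were treated with compounds for 40 hr at 37 °C. Viability was read as intracellular ATP by CellTiter-Glo luminescence; AC50 values came from Hill-equation fits of qHTS concentration-response data.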

A short description of assay [11]: Cellular Toxicity (caspase-3) HepG2 (AID 654).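 Note: cells exposed to compound for 16 hours before reading; 0% = DMSO alone and 100% = caspase signal from 100 µM tamoxifen.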 The conditions noted are these: HepG2 caspase-3 activation, luminescence, 0% = DMSO only, 100% = tamoxifen; series mostly up to 92.2 µM. In short, it runs like this: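 HepG2 cells (1500/well) in complete medium were treated with compounds for 16 hr at 37 °C. Caspase-3/7 activity was then read as luminescence from peptide-aminoluciferin cleavage. AC50 came from Hill fits, normalized to DMSO and 100 uM tamoxifen.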

Assay [12] is described as follows: Cellular Toxicity (caspase-3) Jurkat (AID 655).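 Note: cells exposed to compound for 16 h at 37 °C before reading.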 As to conditions: Jurkat caspase-3 activation, luminescence; series mostly up to 92.2 µM. In a few lines: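 Jurkat cells (5000/well) in complete medium exposed 16 h at 37 C; caspase-3/7 activity read by Caspase-Glo luminescence after 20 min at room temperature. Normalized to DMSO and 100 uM tamoxifen; AC50 from Hill fits.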

Assay [13] can be described thus: Cellular Toxicity (caspase-3) HUV-EC-C (AID 656). As to conditions: HUV-EC-C cells, caspase-3 activation (apoptosis), vehicle = 0, 100 µM tamoxifen = 100%; series mostly up to 92.2 µM. In a few lines:
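HUV-EC-C cells (1000/well) in complete medium, compound-treated 16 h at 37 °C; caspase-3/7 activity read by Caspase-Glo 3/7 luminescence. Normalized to DMSO (basal) and 100 uM tamoxifen (100%); AC50 from Hill-equation concentration-response fits.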

A short description of assay [14]: Cellular Toxicity (caspase-3) SHSY5Y (AID 657). As to conditions: SH-SY5Y caspase-3 activation, DMSO zero, 10 µM staurosporine = 100%; series mostly up to 91.7 µM. In a few lines:
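SH-SY5Y human neuroblastoma cells, 1500/well, exposed to compound for 16 hours at 37 °C in complete medium. Caspase-3/7 activity read by Caspase-Glo luminescence after 1 hr at room temperature, normalized to DMSO and 10 uM staurosporine; AC50 from Hill fit.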

The nature of assay [15]: Cellular Toxicity (caspase-3) BJ (AID 658). The conditions noted are these: BJ fibroblasts, luminescence, normalized: DMSO 0%, staurosporine 100%; series mostly up to 91.7 µM. In short, it runs like this:
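Luminescent aminoluciferin-substrate cleavage reports caspase 3/7 activity in normal human BJ fibroblasts after 16 hr compound exposure at 37 °C. Normalized to DMSO (basal) and 10 uM staurosporine (100%); AC50 from Hill fit of concentration-response.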

A short description of assay [16]: Cellular Toxicity (caspase-3) Mesangial (AID 660).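 Note: cells exposed to compound for 16 h before the caspase read.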 As to conditions: mesangial cells, normalized: DMSO 0%, 100 µM tamoxifen 100%; series mostly up to 91.7 µM. In a few lines:
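Human renal glomerular mesangial cells (1000/well) were treated with compounds for 16 h at 37 °C in complete medium, then caspase 3/7 activity was read by Caspase-Glo luminescence. Data were normalized to DMSO and 100 uM tamoxifen; AC50 from Hill fits.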

Assay [17] can be described thus: Cellular Toxicity (caspase-3) H-4-II-E (AID 663).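 Note: cells exposed to compound for 16 hr before readout.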 The conditions noted are these: H-4-II-E rat hepatoma, scaled: DMSO 0%, 100 µM tamoxifen 100%; series mostly up to 92.2 µM. In short, it runs like this:
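Luminescence from caspase-cleaved aminoluciferin substrate, read 20 min after reagent addition, reports caspase 3/7 activation in rat H-4-II-E cells after 16 hr compound exposure. Normalized to DMSO (basal) and 100 uM tamoxifen (100%); AC50 from Hill fits.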

The nature of assay [18]: Cellular Toxicity (caspase-3) Hek293 (AID 664).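 Note: cells exposed to compound for 16 h at 37 °C before readout.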 Note: potency is the fitted concentration of half-maximal effect. The conditions noted are these: HEK293 caspase-3 activation; caspase-3 activation: at 92.2 µM (top of the series), DMSO = 0%, 100 µM tamoxifen = 100%. In short, it runs like this:
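HEK293 cells were exposed to compounds in complete medium for 16 hr at 37 °C, then caspase-3/7 activity was read by Caspase-Glo 3/7 luminescence after 20 min at room temperature. Data normalized to DMSO and 100 uM tamoxifen; AC50 from Hill fits.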

A short description of assay [19]: Cellular Toxicity (caspase-3) N2a (AID 665).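 Note: compound exposure lasted 16 h at 37 °C before readout.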 As to conditions: N2a cells, luminescence, normalized: DMSO 0%, 10 µM staurosporine 100%; series mostly up to 92.2 µM. In a few lines:
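Mouse N2a neuroblastoma cells (1500/well) were treated with compounds for 16 h at 37 °C, then caspase-3/7 activity was read by Caspase-Glo luminescence after 1 h at room temperature. Data were normalized to DMSO and 10 uM staurosporine; AC50 from Hill fits.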

Several values for one entry are separate records, joined by “and”; a condition that tells them apart may be missing. Equal entries are not always repeated. Unmarked numbers belong to inactive results. Results filed as inconclusive are left out. Activity calls are given as the source filed them. Unless noted, calls come from the whole dose curve; as a rule, active = well fitted curve in the direction sought with a large enough effect; inconclusive = small, poorly fitted or top-dose-only effect, or another doubt; inactive = no such curve, though single readings can be large; an effect the other way counts as inactive or inconclusive.

Chain of 3',5'-cyclic-AMP phosphodiesterase 4B (Homo sapiens) (Q07343 whole entry, looked up): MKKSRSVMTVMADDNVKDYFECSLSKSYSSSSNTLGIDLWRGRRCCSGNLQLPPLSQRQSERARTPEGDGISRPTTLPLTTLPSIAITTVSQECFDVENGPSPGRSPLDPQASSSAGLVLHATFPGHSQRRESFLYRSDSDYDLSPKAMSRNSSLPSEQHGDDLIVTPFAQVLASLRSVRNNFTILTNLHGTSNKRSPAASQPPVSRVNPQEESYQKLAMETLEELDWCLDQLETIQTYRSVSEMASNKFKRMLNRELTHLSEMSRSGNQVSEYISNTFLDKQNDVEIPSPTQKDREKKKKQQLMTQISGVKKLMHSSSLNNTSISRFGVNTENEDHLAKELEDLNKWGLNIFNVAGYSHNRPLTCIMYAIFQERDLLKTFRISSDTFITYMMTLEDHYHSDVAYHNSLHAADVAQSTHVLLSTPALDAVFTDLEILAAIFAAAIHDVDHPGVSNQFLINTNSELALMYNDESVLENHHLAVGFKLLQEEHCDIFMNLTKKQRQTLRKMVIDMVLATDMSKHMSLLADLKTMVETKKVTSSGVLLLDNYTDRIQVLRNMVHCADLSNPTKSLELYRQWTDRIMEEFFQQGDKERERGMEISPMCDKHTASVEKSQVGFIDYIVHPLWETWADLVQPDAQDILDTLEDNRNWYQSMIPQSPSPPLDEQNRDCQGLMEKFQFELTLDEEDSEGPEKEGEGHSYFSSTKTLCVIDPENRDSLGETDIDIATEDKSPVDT

Consider `Cc1cc(C(C)(C)C)c(O)c(C)c1CC1=NCCN1`, for which the Potency in [1] is > 46 µM and > 20.6 µM. In [2], the outcome was inactive. The Potency entry in assay [3] was “inactive”.

On to `Cc1cn([C@H]2C=C[C@@H](CO)O2)c(=O)[nH]c1=O`, for which the compound was classed as inactive in [2], in assay [6], in assay [10], in [11], in [13] and in [14]. The compound was classed as inactive in assay [15], in [16], in assay [17] and in assay [19]. Further, the activity change, negative = cytotoxicity in assay [4] was 11.8% and 9.96%. Further, the Potency result in assay [5], in assay [7], in [8], in assay [9], in assay [12] and in assay [18] was “inactive” in each case.

`Cc1cnc(C(=O)NCCc2ccc(S(=O)(=O)NC(=O)NC3CCCCC3)cc2)cn1`: the call in assay [2] was inactive. Further, in assay [3], the Potency result was “inactive”.

With `CC(C)C(=O)Nc1ccc([N+](=O)[O-])c(C(F)(F)F)c1`, the call in assay [2], in assay [6], in assay [10], in [11], in [13] and in [14] was inactive. Besides, the call in [15], in assay [16], in assay [17] and in [19] was inactive. In assay [4], the activity change, negative = cytotoxicity was -119% (active). Moreover, the Potency in [7] is 39.8 µM (active). Also, the Potency result in [8], in assay [9], in assay [3], in [12] and in [18] was “inactive” in each case.

Take `CC(COc1ccccc1)N(CCCl)Cc1ccccc1` (configuration not stated): the compound was called inactive in assay [2], in assay [13], in [14], in [16] and in assay [17]. Besides, in assay [4], the activity change, negative = cytotoxicity is -85.6% (active). Also, the Potency in assay [8] and in [18] was 31.6 µM (active) throughout.

Consider `Cc1ccc(-c2cc(C(F)(F)F)nn2-c2ccc(S(N)(=O)=O)cc2)cc1`, for which the result in assay [2], in [6], in assay [10], in [11], in assay [13] and in [14] was inactive. The compound was called inactive in assay [15] and in assay [19]. Also, the activity change, negative = cytotoxicity was -43.6% in [4] and -132% (active) in [5]. The Potency entry in [12] and in assay [18] was “inactive” each time.

As to `O=C1c2c(O)ccc(O)c2C(=O)c2c(NCCNCCO)ccc(NCCNCCO)c21`, the Potency in assay [1] is > 46 µM and > 20.6 µM. Moreover, the compound was classed as inactive in assay [2]. Besides, the Potency result in [3] was “inactive”.

The record behind these values is PubChem BioAssay (NCATS).
